# Where a name gives a salt, the structure may show the parent alone.
# Columns and labels:
# Conditions in all cases: compound concentration in added solution (µM; 5 µl added to 20 µl cells): 10; 18 h
# A431 [1] = test: LBPA endosome anti-LBPA integrated intensity (sum per cell), Z-score; higher = more LBPA staining
# Procedure, shortened: (§1)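 The data are Z-scores, normalised in AcuityXpress, of integrated LBPA or filipin intensity in each cell, either whole-cell or restricted to LBPA endosomes. HeLa MZ or A431 cells, 3,500 per well in 20 µl, were seeded onto 5 µl of 10 µM compound solution in duplicate 384-well plates and incubated 18 h. Fixed cells were stained and imaged, with intensities extracted by MetaXpress segmentation.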
# HeLa MZ [2] = test: as above
# Procedure, shortened: as §1
# A431 [3] = test: whole-cell filipin (free cholesterol) integrated intensity, Z-score; higher = more cholesterol staining
# Procedure, shortened: as §1
# HeLa MZ [4] = test: as above
# Procedure, shortened: as §1
# A431 [5] = test: filipin (cholesterol) integrated intensity within LBPA endosomes, Z-score; higher = more cholesterol in LBPA endosomes
# Procedure, shortened: as §1
# HeLa MZ [6] = test: as above
# Procedure, shortened: as §1
smiles,measurement,setting,value
CN(C)CCC[C@@]1(c2ccc(F)cc2)OCc2cc(C#N)ccc21 [Escitalopram],LBPA endosome anti-LBPA integrated intensity (z-score),A431 [1],-0.359
same,LBPA endosome anti-LBPA integrated intensity (z-score),HeLa MZ [2],1.34
same,whole-cell filipin (z-score),A431 [3],0.0689
same,whole-cell filipin (z-score),HeLa MZ [4],0.675
same,filipin (z-score),A431 [5],-0.134
same,filipin (z-score),HeLa MZ [6],0.883
Cc1ccc(-c2cc(C(F)(F)F)nn2-c2ccc(S(N)(=O)=O)cc2)cc1 [Celecoxib],LBPA endosome anti-LBPA integrated intensity (z-score),A431 [1],-0.0813
same,LBPA endosome anti-LBPA integrated intensity (z-score),HeLa MZ [2],0.702
same,whole-cell filipin (z-score),A431 [3],0.406
same,whole-cell filipin (z-score),HeLa MZ [4],0.113
same,filipin (z-score),A431 [5],-0.205
same,filipin (z-score),HeLa MZ [6],-0.22
CC[N+](C)(C)c1cccc(O)c1 [Edrophonium chloride],LBPA endosome anti-LBPA integrated intensity (z-score),A431 [1],-0.613
same,LBPA endosome anti-LBPA integrated intensity (z-score),HeLa MZ [2],-1.29
same,whole-cell filipin (z-score),A431 [3],-0.969
same,whole-cell filipin (z-score),HeLa MZ [4],-0.842
same,filipin (z-score),A431 [5],-0.456
same,filipin (z-score),HeLa MZ [6],-0.596
C#C[C@]1(O)CC[C@H]2[C@@H]3CCc4cc(OC)ccc4[C@H]3CC[C@@]21C [Ethynylestradiol 3-methyl ether],LBPA endosome anti-LBPA integrated intensity (z-score),A431 [1],-0.376
same,LBPA endosome anti-LBPA integrated intensity (z-score),HeLa MZ [2],0.717
same,whole-cell filipin (z-score),A431 [3],-0.391
same,whole-cell filipin (z-score),HeLa MZ [4],0.0701
same,filipin (z-score),A431 [5],-0.42
same,filipin (z-score),HeLa MZ [6],-0.16
CCCCOC(=O)c1ccc(O)cc1 [Butylparaben],LBPA endosome anti-LBPA integrated intensity (z-score),A431 [1],-0.425
same,LBPA endosome anti-LBPA integrated intensity (z-score),HeLa MZ [2],-0.532
same,whole-cell filipin (z-score),A431 [3],-0.203
same,whole-cell filipin (z-score),HeLa MZ [4],-0.161
same,filipin (z-score),A431 [5],-0.376
same,filipin (z-score),HeLa MZ [6],-0.449
O=C1c2ccccc2S(=O)(=O)N1CCCCN1CCN(c2ncccn2)CC1 [Ipsapirone],LBPA endosome anti-LBPA integrated intensity (z-score),A431 [1],-0.419
same,LBPA endosome anti-LBPA integrated intensity (z-score),HeLa MZ [2],0.911
same,whole-cell filipin (z-score),A431 [3],-0.664
same,whole-cell filipin (z-score),HeLa MZ [4],-0.262
same,filipin (z-score),A431 [5],-0.426
same,filipin (z-score),HeLa MZ [6],0.0372
O=C(O)CN(CCN(CC(=O)O)CC(=O)O)CCN(CC(=O)O)CC(=O)O [Pentetic acid],LBPA endosome anti-LBPA integrated intensity (z-score),A431 [1],-0.425
same,LBPA endosome anti-LBPA integrated intensity (z-score),HeLa MZ [2],-1.12
same,whole-cell filipin (z-score),A431 [3],-0.45
same,whole-cell filipin (z-score),HeLa MZ [4],-0.669
same,filipin (z-score),A431 [5],-0.443
same,filipin (z-score),HeLa MZ [6],-0.521
CCOc1ccc(NC(C)=O)cc1 [Phenacetin],LBPA endosome anti-LBPA integrated intensity (z-score),A431 [1],-0.594
same,LBPA endosome anti-LBPA integrated intensity (z-score),HeLa MZ [2],-0.322
same,whole-cell filipin (z-score),A431 [3],-0.814
same,whole-cell filipin (z-score),HeLa MZ [4],-0.392
same,filipin (z-score),A431 [5],-0.555
same,filipin (z-score),HeLa MZ [6],-0.582
OCCN1CCN(CCCN2c3ccccc3Sc3ccc(C(F)(F)F)cc32)CC1 [Fluphenazine dihydrochloride],LBPA endosome anti-LBPA integrated intensity (z-score),A431 [1],2.14
same,LBPA endosome anti-LBPA integrated intensity (z-score),HeLa MZ [2],0.746
same,whole-cell filipin (z-score),A431 [3],-0.522
same,whole-cell filipin (z-score),HeLa MZ [4],0.27
same,filipin (z-score),A431 [5],2.23
same,filipin (z-score),HeLa MZ [6],3.52
O=C(O)CCNC(=O)c1ccc(/N=N/c2ccc(O)c(C(=O)O)c2)cc1 [Balsalazide Sodium],LBPA endosome anti-LBPA integrated intensity (z-score),A431 [1],-0.394
same,LBPA endosome anti-LBPA integrated intensity (z-score),HeLa MZ [2],-0.755
same,whole-cell filipin (z-score),A431 [3],-0.213
same,whole-cell filipin (z-score),HeLa MZ [4],0.475
same,filipin (z-score),A431 [5],-0.386
same,filipin (z-score),HeLa MZ [6],-0.346
CSc1ccc2c(c1)N(CCC1CCCCN1C)c1ccccc1S2 (configuration not stated) [Thioridazine hydrochloride],LBPA endosome anti-LBPA integrated intensity (z-score),A431 [1],1.04
same,LBPA endosome anti-LBPA integrated intensity (z-score),HeLa MZ [2],0.375
same,whole-cell filipin (z-score),A431 [3],-0.796
same,whole-cell filipin (z-score),HeLa MZ [4],-0.81
same,filipin (z-score),A431 [5],1.25
same,filipin (z-score),HeLa MZ [6],1.45
CCN(CC)CCOC(=O)C(c1ccccc1)c1ccccc1 [Adiphenine hydrochloride],LBPA endosome anti-LBPA integrated intensity (z-score),A431 [1],-0.67
same,LBPA endosome anti-LBPA integrated intensity (z-score),HeLa MZ [2],-1.15
same,whole-cell filipin (z-score),A431 [3],-1.14
same,whole-cell filipin (z-score),HeLa MZ [4],-0.931
same,filipin (z-score),A431 [5],-0.574
same,filipin (z-score),HeLa MZ [6],-0.637

# From the supplement of paper PMC6607015
